Assay outcomes: PubChem BioAssay, Buhrlage Lab, Dana-Farber Cancer Institute and Novartis Institutes for BioMedical Research (Cambridge, Mass)
USP28 inh – inhibitors of human USP28 deubiquitinase; Q96RU2; purified USP28, Ub-rhodamine cleavage fluorescence, 30 min; inhibition, % at 25 µM; 3% of 47,000 active; AID 1645857
USP17 inh – blocks human USP17 ubiquitin-rhodamine cleavage | 6.5% of 47,000 active | purified USP17, Ub-rhodamine cleavage fluorescence, 3 h | inhibition, % at 50 µM | AID 1645855
OTUD3 inh – inhibitors of human OTUD3 deubiquitinase | inhibition, % at 25 µM | 0.7% of 47,000 active | AID 1645858 | Q5T2D3 | purified OTUD3, Ub-rhodamine fluorescence, 2 h
Target sequence (Q5T2D3 whole entry, looked up): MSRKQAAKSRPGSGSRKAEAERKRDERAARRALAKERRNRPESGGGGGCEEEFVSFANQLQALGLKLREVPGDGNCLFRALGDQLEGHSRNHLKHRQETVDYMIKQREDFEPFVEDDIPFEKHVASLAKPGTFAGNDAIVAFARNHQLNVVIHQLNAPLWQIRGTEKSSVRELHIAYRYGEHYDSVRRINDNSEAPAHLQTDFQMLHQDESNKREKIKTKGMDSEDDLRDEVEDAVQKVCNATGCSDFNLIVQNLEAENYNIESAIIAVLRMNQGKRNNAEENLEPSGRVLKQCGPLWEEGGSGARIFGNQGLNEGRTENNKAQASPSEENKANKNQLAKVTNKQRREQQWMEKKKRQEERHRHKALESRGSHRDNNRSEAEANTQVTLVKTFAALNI
USP30 block – human USP30 deubiquitinase inhibition; 5.3% of 47,000 active; inhibition, % at 25 µM; AID 1645860; Q70CQ3; purified USP30, Ub-rhodamine cleavage fluorescence
An asterisk follows results filed as active. Sampled rows, rich in hits. Any-hit rate of the full collection: about 11%. Cut-off read from the data, not from the text of the source: active = inhibition above about 30%; inactive = the rest.

`CCc1nnc2c(NC(=O)Cc3ccc(OC)c(Cl)c3)cccn12` gave USP28 inh 47*, USP17 inh -6, OTUD3 inh 3 and USP30 block -33.
`COc1cccc(C(=O)Nc2nc(-c3ccco3)c(-c3ccco3)s2)c1` gave USP28 inh 0, USP17 inh 44*, OTUD3 inh 25 and USP30 block -170.
For O=C(Nc1cccc(N2CCCS2(=O)=O)c1)c1cccc(C(F)(F)F)c1 the results were USP28 inh -5, USP17 inh -14, OTUD3 inh -8 and USP30 block -19.
Screening CCn1c(=O)c2nscc2n(CC(=O)Nc2ccc(C)cc2Cl)c1=O returned USP17 inh 5 and OTUD3 inh -1.
Cc1ccc(Cl)cc1NC(=O)c1cccc(-n2cnnn2)c1 was read as USP28 inh -13, USP17 inh -2, OTUD3 inh -4 and USP30 block 8.
CN(C)S(=O)(=O)c1ccc(S(=O)(=O)NCCc2ccc3c(c2)OCO3)cc1 was read as USP28 inh 19, USP17 inh 16, OTUD3 inh 12 and USP30 block 45*.
Screening COc1ccccc1NC(=O)C1=C(C)Nc2nnnn2C1c1cccnc1 (configuration not stated) returned USP28 inh 12, USP17 inh 6, OTUD3 inh 7 and USP30 block 20.
For O=C(c1ccc(F)cc1)N1CCCC1c1ccnc(Nc2cnccn2)n1 (configuration not stated) the results were USP28 inh 1, USP17 inh 3, OTUD3 inh -2 and USP30 block -4.
`CCOc1ccc(-c2cc3nc(C4CCN(C(=O)OC(C)(C)C)CC4)c(C(=O)Nc4cc(F)ccc4F)cn3n2)cc1` gave USP28 inh 10, USP17 inh 46*, OTUD3 inh 31* and USP30 block -8.
Screening CCC1=C(c2ccc(C)cc2)S(=O)(=O)NC1=NCC(=O)NC(C)c1ccccc1 (configuration not stated) returned USP28 inh 7, USP17 inh 54*, OTUD3 inh 6 and USP30 block 14.
For COc1nc(OC)nc(N2CCC(NC(=O)C(Cc3ccc(C)cc3)NC(C)=O)CC2)n1 (configuration not stated) the results were USP28 inh 7, USP17 inh 20, OTUD3 inh 3 and USP30 block 34*.
`COc1ccc(NC(=O)c2cc(-c3ccncc3)n(-c3ccc(F)cc3)n2)cc1OC` gave USP28 inh 3, USP17 inh -10, OTUD3 inh -2 and USP30 block 2.
`Cc1ccccc1-n1ncc2c(=O)n(CC(=O)Nc3ccc4c(c3)OCCO4)cnc21` gave USP28 inh 16, USP17 inh 30*, OTUD3 inh 12 and USP30 block 10.
C=C1CCC[C@]2(C)C[C@H]3OC(=O)C(CN4CCCCC4C)[C@H]3CC12 (some centres not stated) was read as USP28 inh -9, USP17 inh 0, OTUD3 inh 0 and USP30 block 43*.
Screening O=C(/C=C/c1ccc(OCc2ccc(Br)cc2)cc1)N1CCN(c2ccc(Cl)cc2)CC1 returned USP28 inh 9, USP17 inh 23, OTUD3 inh 8 and USP30 block 23.
`Cc1cc(Cl)ccc1Nc1nc(NCCN2CCOCC2)nc2c1cnn2C` gave USP28 inh -13, USP17 inh -14, OTUD3 inh -9 and USP30 block -6.
`CC(C)[C@@H](NC(=O)C1CCN(C(=O)[C@H](N)Cc2ccccc2)CC1)C(=O)NCc1ccccc1F` gave USP28 inh 15, USP17 inh 12, OTUD3 inh 27 and USP30 block 43*.
`Cc1c(C(=O)NCC2(N3CCCCC3)CCCCC2)oc2c1ccc1ccccc12` gave USP28 inh -43, USP17 inh -24, OTUD3 inh -35 and USP30 block -128.
O=C1Nc2c(Cl)cc(Cl)cc2C1(O)c1sc(NC2CCCCC2)nc1-c1ccccc1 (configuration not stated) was read as USP28 inh 8, USP17 inh 66*, OTUD3 inh 6 and USP30 block 8.
Screening COc1cc(-c2cc(-c3ccccc3Br)nc(N)c2C#N)cc(OC)c1OC returned USP28 inh -22, USP17 inh -7, OTUD3 inh -16 and USP30 block -40.
For O=C(CCCCCn1c(=O)[nH]c2ccccc2c1=O)NCCc1ccc(Cl)cc1 the results were USP28 inh 8, USP17 inh 16, OTUD3 inh 8 and USP30 block 22.
Screening COc1ccc(-c2cnc(N)nc2C2CCCNC2)cc1 (configuration not stated) returned USP28 inh 10, USP17 inh 10, OTUD3 inh 7 and USP30 block 17.
For Cc1nc(-c2cccc(NC(=O)c3ccccc3F)c2)no1 the results were USP28 inh 21, USP17 inh 2, OTUD3 inh -1 and USP30 block 0.
Cc1cc(C)c(NC(=O)CSc2nc3nccnc3c(=O)n2Cc2ccccc2Cl)c(C)c1 was read as USP28 inh 37*, USP17 inh 49*, OTUD3 inh 31* and USP30 block -11.
`Cn1c2ccccc2c(=O)c2c(=O)n(-c3ccccc3)c(-c3ccc(F)cc3)nc21` gave USP28 inh -9, USP17 inh 43*, OTUD3 inh -1 and USP30 block 4.
Screening Cc1ccccc1-n1c2c(c(=O)[nH]c1=O)CN(CCc1ccccc1)CN2 returned USP28 inh 8, USP17 inh 11, OTUD3 inh 11 and USP30 block 11.
Screening Cc1cc2nc(C(C)NC(=O)c3cc(C4CC4)nn3C)cc(=O)n2[nH]1 (configuration not stated) returned USP28 inh 10, USP17 inh 7, OTUD3 inh 16 and USP30 block 36*.
O=c1c2c(ccn1Cc1cc(F)ccc1F)ccn2Cc1cccnc1 was read as USP28 inh 68*, USP17 inh -7, OTUD3 inh 0 and USP30 block 8.
For O=c1ccc(-c2noc(-c3ccc4c(c3)OCO4)n2)c[nH]1 the results were USP28 inh -13, USP17 inh -7, OTUD3 inh -3 and USP30 block -17.
Cc1ccc(Nc2nc(C(=O)NCc3ccccc3)cc3occc23)cc1 was read as USP28 inh 0, USP17 inh 32*, OTUD3 inh -7 and USP30 block -64.
`CCOC(=O)Cc1nc2ccccc2n(CC2CC2)c1=O` gave USP28 inh 0, USP17 inh -13, OTUD3 inh -4 and USP30 block -15.
Screening COc1cc(OC)cc(-c2nc(-c3cn(-c4cccc(F)c4)nn3)no2)c1 returned USP28 inh 22, USP17 inh 1, OTUD3 inh 21 and USP30 block 65*.
Cc1c(C(=O)CSc2ncnc3c2oc2ccccc23)c2ccccc2n1C was read as USP28 inh 0, USP17 inh 21, OTUD3 inh 10 and USP30 block 16.
`COc1ccc2c(CNCCC3=CCCCC3)c(C(=O)O)n(Cc3ccccc3F)c2c1` gave USP28 inh 23, USP17 inh 29, OTUD3 inh 11 and USP30 block 40*.
`CN1CCN(Cc2cccnc2)C(=O)C12CCN(Cc1ccc[nH]1)CC2` gave USP28 inh 55*, USP17 inh 46*, OTUD3 inh 6 and USP30 block -14.
